Screening data: PubChem BioAssay, several laboratories
CRFBP-R2 agonist – CRF-BP/CRF-R2 complex agonism; HEK293 CRF-R2/CRF-BP, calcium dye fluorescence (FLIPR); percent of saturating CRF peptide response; activation, % at 13.2 µM; hit rate 0.46% among 350,000; AID 588473;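 active = activation of at least 50%, plus an integration ratio under a set limit after plate pattern correction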
IDE cell inh – inhibits human insulin-degrading enzyme in HEK cells. P14735. FAbetaB cleavage, fluorescence polarization. inhibition, % at 5.59 µM. hit rate 0.41% among 320,000;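 active = percent inhibition above the average of all tested compounds plus 3 SD, set per screening campaign, cut at about 16% in these data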;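 also: IDE supplied by intact live HEK cells; FP after avidin binding of uncleaved biotin substrate so inhibition keeps polarization high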
TPT1 inh – inhibitors of Candida albicans tRNA 2'-phosphotransferase TPT1; inhibition, % at 5 µM; hit rate 0.81% among 300,000; recombinant caTPT1, FP RNA substrate dephosphorylation;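 active = inhibition above the mean of all tested compounds plus 3 SD, set per screening campaign, cut at about 24% in these data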
HNF4A DNA FP – change in binding of human HNF4 alpha to DNA; P41235; HNF4a-FITC DNA binding, fluorescence polarization, 1 h; activity change, % at 10 µM; hit rate 0.3% among 360,000; AID 1224865; in the data active = activity change above about 30%, passing the limit was not always enough
Target sequence (P41235 whole entry, looked up): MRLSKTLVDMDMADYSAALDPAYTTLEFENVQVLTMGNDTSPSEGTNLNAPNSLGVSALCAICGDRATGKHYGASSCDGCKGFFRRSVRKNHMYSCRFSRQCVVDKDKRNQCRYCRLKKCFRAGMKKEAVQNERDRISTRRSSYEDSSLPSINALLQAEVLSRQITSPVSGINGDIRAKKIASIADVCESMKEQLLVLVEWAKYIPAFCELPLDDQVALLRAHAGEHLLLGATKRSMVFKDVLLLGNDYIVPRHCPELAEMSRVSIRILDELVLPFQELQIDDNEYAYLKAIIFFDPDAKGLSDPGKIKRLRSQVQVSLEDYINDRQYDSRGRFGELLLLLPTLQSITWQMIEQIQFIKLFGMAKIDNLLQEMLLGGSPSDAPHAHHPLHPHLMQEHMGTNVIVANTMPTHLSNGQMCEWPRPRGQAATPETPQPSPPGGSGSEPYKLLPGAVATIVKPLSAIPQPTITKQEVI
IDE cell activ – boosts human insulin-degrading enzyme activity in HEK cells. FAbeta-B cleavage, fluorescence polarization; 0% vehicle, 100% cell-free pure enzyme wells. hit rate 0.073% among 340,000. AID 493087. P14735. activation, % at 5.96 µM;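 active = activation above the mean of all tested compounds plus 3 SD, set per screening campaign, cut at about 17% in these data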
caTPT1 confirm – confirmation of Candida albicans TPT1 inhibitors | shares compounds with TPT1 inh | recombinant caTPT1, fluorescence polarization, RNase T1 coupled | inhibition, % at 5 µM | hit rate 74% among 2,400 | AID 2149;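 active = inhibition above the primary screen limit, the mean inhibition of all tested compounds plus 3 SD, cut at about 25% in these data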
RNase T1 inh – counter-screen for TPT1 inhibitors: inhibitors of Aspergillus oryzae RNase T1; shares compounds with TPT1 inh; RNase T1 cleavage, fluorescence polarization, 1536-well; inhibition, % at 5 µM; hit rate 83% among 2,400; AID 2153;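 active = inhibition above the solvent-only control well mean plus 3 SD, limit set per screening run, cut at about 23% in these data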;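 also: inhibitors block cleavage so intact labeled substrate keeps polarization high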
Target sequence (P00651 whole entry, looked up): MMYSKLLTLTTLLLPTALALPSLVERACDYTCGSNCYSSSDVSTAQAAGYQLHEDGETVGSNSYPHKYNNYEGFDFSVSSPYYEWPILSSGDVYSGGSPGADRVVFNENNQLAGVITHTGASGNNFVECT
IDE inh confirm – cellular human IDE inhibition, confirmation; shares compounds with IDE cell inh; HEK cells, FAbetaB cleavage, fluorescence polarization; inhibition, % at 5.59 µM; hit rate 51% among 1,200;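 active = mean inhibition across triplicate wells above the cutoff set by the earlier primary insulin-degrading enzyme screen, cut at about 16% in these data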
HEK293 tox – counter-screen for IDE inhibitors: cytotoxicity in HEK cells | shares compounds with IDE cell inh | HEK293 cytotoxicity, ATP luminescence | inhibition, % at 5.59 µM | hit rate 28% among 1,200 | AID 449730; in the data active = inhibition above about 22%
IDE FP artifact – fluorescence interference counter-screen for IDE inhibitors; shares compounds with IDE cell inh; FP counterscreen for fluorescent artifacts, IDE probe project; IC50, µM; 30 tested, under 10 active; call rule not given here
Of the large screens only hits and unclear results are named; the others gave an inactive call (follow-up assays come after a bar, where shown). Sampled rows, rich in hits. Any-hit rate of the full collection: about 1.4%.

O=C(N/N=C\c1c(O)ccc2ccccc12)c1ccc(O)cc1	none
CCN(CC)C(=O)c1ccc(/C=C/c2c[nH]c3ccccc23)[n+](C)c1	CRFBP-R2 agonist 54, IDE cell inh 22, TPT1 inh 103 | caTPT1 confirm 110 | RNase T1 inh 112 | IDE inh confirm 21 | HEK293 tox inactive
N#C/C(=C/c1ccc(-c2ccc(S(N)(=O)=O)cc2)o1)c1nc2ccccc2s1	CRFBP-R2 agonist 203, IDE cell inh 40, TPT1 inh 73 | caTPT1 confirm 41 | RNase T1 inh 50 | IDE inh confirm 78 | HEK293 tox 24
COc1cc(OC)c(OC)cc1/C=C1\Oc2cc(OCC(=O)N3Cc4ccccc4C[C@H]3C(=O)O)ccc2C1=O	IDE cell inh 61.9, TPT1 inh 73.4, HNF4A DNA FP 61.2 | caTPT1 confirm 80.7 | RNase T1 inh 84.5 | IDE inh confirm 105.5 | HEK293 tox inactive
O=C1/C(=C\c2ccc3c(c2)OCO3)CCC/C1=C/c1ccc2c(c1)OCO2	none
Oc1sc(C=Nc2ccccc2)c2ccccc12	CRFBP-R2 agonist 123.4, IDE cell inh 25.9, TPT1 inh 119.2 | caTPT1 confirm 104.9 | RNase T1 inh 104.0 | IDE inh confirm 29.6 | HEK293 tox inactive
COc1cc(/C=C/C(=O)CC(=O)/C=C/c2ccc(O)c(OC)c2)ccc1O	CRFBP-R2 agonist 214.3, IDE cell inh 30.8, TPT1 inh 139.2 | caTPT1 confirm 146.6 | RNase T1 inh 135.2 | IDE inh confirm 81.0 | HEK293 tox inactive
O=C1N/C(=N\S(=O)(=O)c2ccccc2)S/C1=C\c1cc([N+](=O)[O-])ccc1O	CRFBP-R2 agonist 54.8, IDE cell inh 49.9, TPT1 inh 76.1 | caTPT1 confirm 78.2 | RNase T1 inh 82.9 | IDE inh confirm 70.3 | HEK293 tox inactive
COc1cccc(/C=C/C(=O)OCC(=O)NC(=O)NC2CCCCC2)c1	none
COc1cc(O)c(C=NN2C(=O)CSC2=S)c(OC)c1	none (no result: IDE cell inh, TPT1 inh, IDE cell activ)
Oc1sc(C=Nc2ccc(F)cc2)c2ccccc12	IDE cell inh 17.9, TPT1 inh 128.5, HNF4A DNA FP 35.8 | caTPT1 confirm 109.8 | RNase T1 inh 108.7 | IDE inh confirm 34.3 | HEK293 tox inactive
CC1=CC2=NC(=O)/C(=C/c3coc4ccc(Cl)cc4c3=O)C(=N)N2O1	CRFBP-R2 agonist 105.7, IDE cell inh 61.8, TPT1 inh 78.3 | caTPT1 confirm 72.7 | RNase T1 inh 77.3 | IDE inh confirm 97.0 | HEK293 tox inactive
CC(=O)N1CCC2(CC1)C(C#N)=C(N)Oc1c2sc2nc(C)cc(C)c12	none
Nc1c(C(=O)Nc2nccs2)sc2nc(-c3cccs3)cc(C(F)(F)F)c12	CRFBP-R2 agonist 68, IDE cell inh 20, TPT1 inh 31 | caTPT1 confirm 29 | RNase T1 inh 41 | IDE inh confirm 16 | HEK293 tox inactive | IDE FP artifact inactive
O=c1/c(=C\c2ccc(O)cc2)sc2n1C(c1ccccc1)C(c1ccccc1)=NN=2 (configuration not stated)	IDE cell inh 19.3, TPT1 inh 62.2, HNF4A DNA FP 41.1 | caTPT1 confirm 64.5 | RNase T1 inh 75.6 | IDE inh confirm 141.3 | HEK293 tox inactive
Cc1ccc(C)c(-n2sc3ccc(F)cc3c2=O)c1	IDE cell inh 36 (no result: TPT1 inh) | IDE inh confirm 19 | HEK293 tox 69
CC(C)Cn1c(=O)c(C(=O)NCc2ccc3c(c2)OCO3)c(O)c2ccccc21	none
CCCCN1C(=O)c2cccc3cc(O)cc(c23)C1=O	IDE cell inh 21, TPT1 inh 37 | caTPT1 confirm 42 | RNase T1 inh 48 | IDE inh confirm 28 | HEK293 tox inactive
COc1cc(/C=C2\Oc3cc(O)ccc3C2=O)ccc1O	CRFBP-R2 agonist 71.4, IDE cell inh 62.4, TPT1 inh 46.9 | caTPT1 confirm 51.0 | RNase T1 inh 59.3 | IDE inh confirm 143.3 | HEK293 tox inactive
O=C(Nc1cccc(-n2cnnn2)c1)c1cccc(Cl)c1	IDE cell inh 18.3 | IDE inh confirm inactive | HEK293 tox inactive
CCCCn1c(N)c(N(Cc2ccccc2OC)C(=O)C(C)Oc2cccc(Cl)c2)c(=O)[nH]c1=O (configuration not stated)	none (no result: IDE cell inh, TPT1 inh, IDE cell activ)
Cc1snc(SCc2cccc(Cl)c2)c1C#N	none
N=C1/C(=C\c2coc3ccccc3c2=O)C(=O)N=C2SC=CN12	CRFBP-R2 agonist 180.6, IDE cell inh 48.1, TPT1 inh 40.1 | caTPT1 confirm 33.5 | RNase T1 inh 46.7 | IDE inh confirm 80.2 | HEK293 tox inactive
O=C1/C(=C/c2ccc(O)c(O)c2)Oc2cc(O)ccc21	IDE cell inh 33.9, TPT1 inh 43.9 | caTPT1 confirm 57.7 | RNase T1 inh 66.7 | IDE inh confirm 75.3 | HEK293 tox inactive
N#C/C(=C/c1ccc(-c2ccc(S(N)(=O)=O)cc2)o1)C(=O)Nc1ccccc1	none
COc1ccc(OC)c(/C=N\NC(=O)c2ccc(-c3ccccc3)cc2)c1	none (no result: IDE cell inh, TPT1 inh)
Cc1nnc(NNS(=O)(=O)c2ccc(Cl)cc2)[nH]c1=O	none
CSC1=NSC2=NC(=O)/C(=C/c3coc4ccc(O)cc4c3=O)C(=N)N12	CRFBP-R2 agonist 79.3, IDE cell inh 29.9, TPT1 inh 69.7 | caTPT1 confirm 116.5 | RNase T1 inh 112.7 | IDE inh confirm 36.9 | HEK293 tox inactive
CN(C)S(=O)(=O)c1ccc2c(c1)/C(=C/c1cc3c([nH]1)CCCC3)C(=O)N2	CRFBP-R2 agonist 122.1, IDE cell inh 45.4, TPT1 inh 153.1 | caTPT1 confirm 154.9 | RNase T1 inh 145.0 | IDE inh confirm 105.1 | HEK293 tox inactive
CC(=O)Nc1ccc(NC(=O)Nc2cccc(Cl)c2)cc1	none
CCN(CC)c1ccc(/C=C(/C#N)C(=O)NCc2ccccc2)o1	CRFBP-R2 agonist 141, IDE cell inh 103, TPT1 inh 189 | caTPT1 confirm 197 | RNase T1 inh 180 | IDE inh confirm 153 | HEK293 tox inactive
O=C(N/N=C/c1ccc(N2CCCCC2)o1)c1ccccc1	none
Cc1ccc2[nH]c(=O)c3cc(C(=O)N(C)c4ccccc4C)sc3c2c1	none
Nc1nc(CN2CCCCCC2)nc(Nc2ccccc2)n1	none
Cc1ccc2cc(/C=N/NC(=O)c3ccc(F)cc3)c(Cl)nc2c1	none
